In PubChem BioAssay AID720650 (Broad Institute, 2013) one finds AC50 data, which are given here for 16 compounds.

What is called AC50 is the concentration at which the activity in the assay is half-maximal.

A number with no mark means an inactive call. Calls of active or inactive are those of the source. No rule for the calls is given here.

This experiment can be described thus: C difficile toxins, biochemical counterscreen, UDPG substrate absence, confirmatory dose response (AID 720650). The settings on record: series mostly up to 19.5 µM. On the technique in general: A counterscreen serves to expose hits that act by an unwanted route or on another target.
On to `C[C@H](CO)N1C[C@H](C)[C@@H](CN(C)C(=O)Nc2ccc(C(F)(F)F)cc2)Oc2c(NS(=O)(=O)c3cccs3)cccc2C1=O`, for which the AC50 is greater than 39 µM.
As to `CN1C(=O)c2cc(NC(=O)c3cccc(F)c3)ccc2OC[C@H]2O[C@H](CC(=O)NCC3CCCCC3)CC[C@@H]21`, the AC50 result was “inactive”.
As for `Cc1ccc2c(C)c3ccc4ccccc4c3c[n+]2c1`, the entry is “inactive”; as for `CCOC(=O)c1nnn(-c2nonc2N)c1-c1ccccc1Cl`, “inactive”.
For `N#C/C(=C\c1ccc(N2CCOCC2)o1)C(=O)Nc1ccc(O)cc1`, the AC50 result was “inactive”.
Regarding `COC(=O)[C@H]1C[C@@H]1[C@H](NP(=O)(c1ccccc1)c1ccccc1)c1ccccc1`, the AC50 entry is “inactive”.
For the compound `O=C(NCc1ccccc1)[C@@H]1CCCN1C(=O)[C@@H]1CCCN1C(=O)c1cccs1`, the AC50 result was “inactive”.
For the compound `Oc1ccc(Cc2ccccc2Cl)c(O)c1`, the AC50 was greater than 39 µM.
For the compound `COc1cc(NC(=O)CSc2nc3[nH]ncc3c(=O)n2-c2ccccc2C)cc(OC)c1OC`, the AC50 entry is “inactive”.
With `O=c1[nH]nc(-c2ccc(F)cc2)cc1Cc1ccccc1`, the AC50 result is “inactive”.
In the case of `Cn1ncc(Cl)c1C(=O)N/N=C/c1cccc(OC2CSC2)c1`, the AC50 was greater than 39 µM.
In the case of `S=c1[nH]nc(-c2ccccn2)n1/N=C/c1ccc(Cl)cc1`, the AC50 entry is “inactive”.
Regarding `COc1ccc(C2=NS(=O)(=O)N(C)C(C(=O)N3CCOCC3)=C2)cc1`, the AC50 result is “inactive”.
In the case of `O=C(O)c1ccc(-n2nnc3ccccc32)c([N+](=O)[O-])c1`, the AC50 result is “inactive”.
For `CCOc1cc(/C=N\n2nnnc2N)ccc1O`, the AC50 result was “inactive”.
Consider `Oc1cc(O)cc(/C=C/c2ccc(O)c(O)c2)c1`, for which the AC50 entry was “inactive”.
